# Experimental data from the OligoGym collection.
# Molecular target: LEKR1
# Experiment: pooled miR-30 sensor sort-seq; sequence = guide strand
# Details: shRNA
# Note: reference of the scale not given here.
row,Sequence,sensor-assay potency score (higher = more potent)
1,TTTCCTTTGAATTAGATTCTTC,0.113
2,TTCTGCTTCAATCTTCTCCTTC,0.505
3,TTTCACAGTCAGCTCTTCCTGT,0.514

# Molecular target: LENG8
# Experiment: as above
# Details: shRNA
row,Sequence,sensor-assay potency score (higher = more potent)
1,TTGTCCTTCATGAAGACGTTGC,-0.437
2,TAAATTTACAACCCAAGTCCAC,-0.679
3,TTCTCGTGTGAGGTATGCCAGC,-1.1
4,TTCTTCAGCTCTCGCTCCGGGT,-0.923
5,TTCATGGTCACCCTTCTCCAAG,-1.23
6,TACACCTCCACCGTGAACTCGG,-0.419
7,TAGTCCTGCTTCTCTTTCCAGT,-0.999
8,TCCACCGTGAACTCGGTGCGGA,-1.28
9,TGTACTGAGAAGACCAATCTGT,0.223
10,TGTTGAACTTGAGACCTCCAGT,-0.589
11,TTGTACTGCTGGTACCACTGGT,0.0135
12,TTGAGCAGCTTTTCCGTGCGGT,0.289

# Molecular target: LEPRE1
# Experiment: as above
# Details: shRNA
row,Sequence,sensor-assay potency score (higher = more potent)
1,TTGGTAATAGTCTAGGTTCTGC,-0.468
2,TTGAGTCTCAAGATCCTTGAAG,-0.379
3,TAGAGTCGCACTCCCAGTCGAA,-0.94
4,TGCAGCAACAGCTTTCTCCAAC,-1.07
5,TTCTCTTGCAATCTCTTGGGAA,-0.439
6,TTCTCCAACTTGTTGATCTTGA,0.193
7,TGTATCGCTGTCATGCAGCGGC,-0.603
8,TACTGTATCGCTGTCATGCAGC,-0.397
9,TACACAGACACTTAAGTACTGT,-0.0661
10,TCCAGCTCCATCTCTTCGCTGA,-0.664
11,TTGTTGATCTTGAAGTAGGCGA,-0.0372
12,TTTCTCTTGCAATCTCTTGGGA,-0.177

# Molecular target: LGALS1
# Experiment: as above
# Details: shRNA
row,Sequence,sensor-assay potency score (higher = more potent)
1,TTCGTATCCATCTGGCAGCTTG,-0.744
2,TTTGATCTTGAAGTCACCGTCA,0.476
3,TTCAGCACGAAGCTCTTAGCGT,-0.712
4,ATTTGATCTTGAAGTCACCGTC,0.155
5,TTGCACACGATGGTGTTGGCGT,-0.422
6,TTGCTGTTGCACACGATGGTGT,-0.61
7,TTGATCTTGAAGTCACCGTCAG,0.0268
8,TTGACGGTCAGGTTGGCCTGGT,-0.281
9,TTGAGATTCAGGTTGCTGGCGA,0.199
10,TGATCTTGAAGTCACCGTCAGC,-1.02

# Molecular target: LGALS7B
# Experiment: as above
# Details: shRNA
row,Sequence,sensor-assay potency score (higher = more potent)
1,TGAAGCCGTCGTCTGACGCGAT,-0.633
2,ATGATGAGCACCTCGAAGGGCT,-0.649
3,TTGAAGACCACCTCCGACGTGT,0.725
